Inhibition data for 59 compounds are collected here from ChEMBL document CHEMBL1157539, “Thousands of chemical starting points for antimalarial lead identification” (Nature, 2010).

Holding throughout (assay type): functional
Assay [1] has as its system Plasmodium falciparum. Nature of the assay: GSK_TCMDC: Inhibition of Plasmodium falciparum 3D7 in whole red blood cells, using parasite LDH activity as an index of growth. Test compounds present at 2uM.
Assay [2] relates to Plasmodium falciparum. Nature of the assay: GSK_TCMDC: Inhibition of Plasmodium falciparum Dd2 in whole red blood cells, using parasite LDH activity as an index of growth. Test compounds present at 2uM.
For the next assay, the system named is HepG2. Nature of the assay: GSK_TCMDC: Percent inhibition of human HepG2 cell line. Test compounds present at 10uM.

Residues, ends and D or L forms follow the SMILES beside them. *: point of attachment. Octanoyl = CCCCCCCC(=O)*

In general, Inhibition refers to the relative decrease from the control value, in per cent. A high value points to strong suppression. For the compound `COc1ccccc1CNC(=O)c1nn(-c2ccc(Cl)cc2)c(=O)c2ccccc12`, the Inhibition turned out to be 100% in the assay with Plasmodium falciparum [1], 80% in the assay with Plasmodium falciparum [2] and 0% with HepG2.
For `Cc1nnsc1C(=O)Nc1cccc(-c2ccc(-c3nc4ccccc4[nH]3)s2)c1` the same measures were 89%, 13% and 55%.
For `CC(C)(C)c1ccccc1SC1=C(O)CC2(CCNCC2)OC1=O.Cl` the same measures were 99%, 0% and 0%.
For `CCCc1c(C(=O)OCC)c2cc(O)ccc2n1-c1ccc(OC)cc1`, in that order: 100%, 99% and 0%.
As for `Cc1cccc(CN2CCCN(Cc3ccc(C(=O)Nc4ccc(C(C)(C)C)cc4)cc3)CC2)c1.O=C(O)C(F)(F)F`, the Inhibition is listed as 97% in the assay with Plasmodium falciparum [1], 4% with Plasmodium falciparum [2] and 57% with HepG2.
On to `CS(=O)(=O)Nc1ccc2[nH]cc(C3CCN(CC(O)C4CCN(C(=O)/C=C/c5ccc(Cl)c(Cl)c5)CC4)CC3)c2c1.O=C(O)C(F)(F)F` (configuration not stated), for which the results for the Inhibition in the assay with Plasmodium falciparum [1], in the assay on Plasmodium falciparum [2] and in the assay with HepG2 were 100%, 0% and 28%, respectively.
For `Cc1cccc(CNc2nc(C)cc(NCCC(=O)Nc3ccccc3)n2)c1.O=C(O)C(F)(F)F` the same measures were 100%, 54% and 15%.
For `O=CO.Oc1ccccc1CNCc1ccc(-c2cnc(N3CCCC(c4ccccc4)C3)nc2)cc1` (configuration not stated) the same measures were 99%, 84% and 6%.
As for `CN(C)CCN(C)Cc1ccc(-c2ccc(NC(=O)c3cccc(Cl)c3)cc2)cc1.O=C(O)C(F)(F)F`, the Inhibition was found to be 94% with Plasmodium falciparum [1], 54% in the assay on Plasmodium falciparum [2] and 50% in the assay on HepG2.
For `CCCCCCCC(=O)N[C@@H](Cc1ccccc1)C(=O)N[C@H](C(=O)O)C(C)C` (Octanoyl-Phe-Val-OH), in that order: 89%, 0% and 0%.
For `O=C(/C=C/c1ccc(Cl)c(Cl)c1)N1CCC(CN2CCC(Cc3c[nH]c4ccccc34)CC2)CC1` the same measures were 98%, 13% and 24%.
For `CN(C)CCN(Cc1ccccc1)c1ccc([N+](=O)[O-])cc1C(F)(F)F.O=C(O)C(F)(F)F` the same measures were 96%, 89% and 40%.
For the compound `CC(C)(C)CC(C)(C)c1ccc(O)c(C(=O)Nc2cccc([N+](=O)[O-])c2)c1`, the Inhibition is 95% in the assay on Plasmodium falciparum [1], 97% in the assay with Plasmodium falciparum [2] and 49% in the assay with HepG2.
For `CCc1cc(Cc2cnc(N)nc2N)cc(CC)c1OC` the same measures were 90%, 12% and 3%.
For the compound `COc1ccccc1C1CCN(Cc2csc(NC(=O)c3ccc(-c4ccc(C(F)(F)F)cc4)cc3)n2)CC1`, the Inhibition with Plasmodium falciparum [1] came to 85%; in the assay on Plasmodium falciparum [2], 23%; in the assay on HepG2, 62%.
For `CCS(=O)(=O)Nc1ccc2[nH]cc(C3CCN(CCC4CCN(C(=O)/C=C/c5ccc(Cl)c(Cl)c5)CC4)CC3)c2c1` the same measures were 99%, 94% and 34%.
For `O=C(C=Cc1ccc(Cl)c(Cl)c1)NCCCCCN1CCC(CCCNC(=O)C2CC2c2ccccc2)CC1` (configuration not stated), in that order: 95%, 12% and 45%.
For the compound `COc1ccc2c(NN=Cc3ccc(Cl)cc3)ccnc2c1`, the values for the Inhibition with Plasmodium falciparum [1], in the assay with Plasmodium falciparum [2] and in the assay on HepG2 were 100%, 100% and 8%, respectively.
With `Cc1ccc2[nH]c(-c3ccc(C=CC(=O)NCc4ccc(Cl)c(Cl)c4)cc3)nc2c1`, the results for the Inhibition in the assay on Plasmodium falciparum [1], in the assay with Plasmodium falciparum [2] and with HepG2 were 96%, 18% and 5%, respectively.
For `CCC1(CC)CN(c2ccccc2)c2ccc(O)cc2S(=O)(=O)C1CC(C)C` (configuration not stated) the same measures were 96%, 89% and 0%.
Turning to `CCCc1cn2c3c(cc(C(=O)N[C@@H](Cc4ccccc4)[C@H](O)CNC4CCCCC4)cc13)N(C)S(=O)(=O)CC2.O=CO`, the values for the Inhibition with Plasmodium falciparum [1], in the assay on Plasmodium falciparum [2] and in the assay with HepG2 were 99%, 98% and 3%, respectively.
For `O=C(C=Cc1ccc(Cl)c(Cl)c1)NCCCCCN1CCC(CCCNS(=O)(=O)c2ccc(Br)cc2)CC1` the same measures were 93%, 25% and 74%.
For `Oc1ccc2ccccc2c1C=NNc1nc(=Nc2ccccc2)[nH]c(=Nc2ccccc2)[nH]1` the same measures were 99%, 73% and 55%.
For `CCn1cnc2c(Nc3cccc([N+](=O)[O-])c3)nc(N3CCC(N4CCCCC4)CC3)nc21` the same measures were 98%, 35% and 31%.
Regarding `COc1ccc(-c2ccc(CNCc3ccccc3)cc2)cc1S(=O)(=O)NCCN1CCCC1.O=C(O)C(F)(F)F`, the Inhibition in the assay with Plasmodium falciparum [1] stood at 100%; with Plasmodium falciparum [2] it was 76%; in the assay with HepG2, 36%.
With `Cc1ccc2cc(NCCCCCCCCON3C(N)=NC(N)=NC34CCCCC4)ccc2n1`, the Inhibition came to 92% with Plasmodium falciparum [1], 80% in the assay with Plasmodium falciparum [2] and 15% in the assay on HepG2.
For `COc1cccc(-n2ncc3c(N/N=C/c4ccc(CN(C)CCN(C)C)cc4)ncnc32)c1`, in that order: 100%, 91% and 29%.
For `CC(C)[C@H](NC(=O)c1c(F)cccc1F)C(=O)Nc1ccc(Cc2nc3ccccc3s2)cc1` the same measures were 82%, 72% and 3%.
With `COc1cccc(-c2ccc(C(=O)NCC3CCCN(Cc4cccc(C(F)(F)F)c4)C3)s2)c1.O=C(O)C(F)(F)F` (configuration not stated), the results for the Inhibition in the assay on Plasmodium falciparum [1], with Plasmodium falciparum [2] and in the assay on HepG2 were 85%, 18% and 10%, respectively.
`CCC[C@@H]([C@@H](CC1CCCCC1)C(=O)N[C@@H](CCOC(=O)NCC)C(=O)Nc1nccs1)N(O)C=O`: the Inhibition with Plasmodium falciparum [1] is 100%; with Plasmodium falciparum [2], 79%; in the assay on HepG2, 0%.
For `CCC(C)CC(=O)Nc1ccc(OC)c(S(=O)(=O)N[C@@H]2CCN(C#N)C2)c1` (some centres not stated) the same measures were 94%, 77% and 16%.
For `Cc1cccc(Nc2nc(N[C@@H]3CCCNC3)nc3cc[nH]c(=O)c23)c1.O=C(O)C(F)(F)F` the same measures were 99%, 98% and 55%.
For `N#Cc1ccc(-c2ccc(C(=O)NCCCCN3CCC(c4nc5ccccc5[nH]4)CC3)cc2)cc1`, in that order: 92%, 13% and 43%.
`COc1cccc2c(NN=Cc3cccc(Cl)c3)cc(C)nc12`: the Inhibition worked out at 100% with Plasmodium falciparum [1], 75% in the assay with Plasmodium falciparum [2] and 3% in the assay with HepG2.
With `CN1CCc2ccc(NC(=O)Nc3cccc([N+](=O)[O-])c3)cc2C1`, the Inhibition with Plasmodium falciparum [1] worked out at 87%; with Plasmodium falciparum [2], 3%; in the assay with HepG2 it was 0%.
For `CS(=O)(=O)NCCCNCc1cccc(-c2cccc(-c3nc4cc(F)ccc4[nH]3)c2)c1.O=C(O)C(F)(F)F` the same measures were 100%, 5% and 4%.
For `CN(C)Cc1cc2c(O)c(Cc3ccccc3)ccc2o1`, in that order: 85%, 69% and 3%.
For `O=C(Nc1cc(C(F)(F)F)cc(C(F)(F)F)c1)c1cc(Cl)ccc1O` [IMD-0354], in that order: 90%, 98% and 84%.
Regarding `Cc1ccc(CNC(=O)[C@H](CC(C)C)Nc2cc(C)nc(NCC3CCCCC3)n2)cc1.O=C(O)C(F)(F)F`, the Inhibition was found to be 96% in the assay on Plasmodium falciparum [1], 44% in the assay on Plasmodium falciparum [2] and 6% with HepG2.
For `COc1ccc2ncc(C#N)c(CCN3C[C@H](CNCc4ccccc4)[C@H](O)C3)c2n1.Cl` the same measures were 91%, 24% and 3%.
For `CC(C)c1cc(C(=O)N[C@@H](Cc2ccccc2)[C@H](O)CNC2CCCCC2)cc(N2CCCC2=O)c1` the same measures were 100%, 98% and 0%.
For `COc1ccc2cc(C(c3nnnn3CC3CCCO3)N3CCc4ccccc43)c(=O)[nH]c2c1` (configuration not stated) the same measures were 94%, 3% and 0%.
As to `COc1ccc(C(=O)Nc2ccc(-c3ccc([N+](=O)[O-])cc3)cc2)cc1CCCN(C)C.Cl`, the Inhibition was 98% in the assay on Plasmodium falciparum [1], 9% in the assay on Plasmodium falciparum [2] and 20% in the assay with HepG2.
For `CCNc1cc(C(=O)NC(Cc2ccccc2)C(O)CNC2CCSCC2)cc(N2CCCC2=O)c1` (configuration not stated) the same measures were 99%, 98% and 0%.
For `CC(C)(C)c1ccc(CNCCOc2ccc(Nc3nnc(-c4ccc(-c5ncc[nH]5)cc4)o3)c3ccccc23)cc1.O=C(O)C(F)(F)F` the same measures were 100%, 88% and 43%.
For `N#Cc1ccc(N2CCN(Cc3cccc(-c4cccc(-c5nc6cc(F)ccc6[nH]5)c4)c3)CC2)nc1.O=C(O)C(F)(F)F` the same measures were 90%, 52% and 26%.
Consider `CCOC(=O)C1=C(C)NC2=C(C(=O)C(C(=O)OC)C(C)C2)C1c1cc(Br)c(OCC)c(OC)c1` (configuration not stated), for which the values for the Inhibition in the assay with Plasmodium falciparum [1], in the assay on Plasmodium falciparum [2] and in the assay with HepG2 were 100%, 99% and 8%, respectively.
For `COc1ccc(-c2ccc(NC(=O)c3ccc(F)cc3)cc2)cc1CN1CCCN(C)CC1.O=C(O)C(F)(F)F`, in that order: 98%, 35% and 29%.
Consider `COc1ccc(NC(=O)NC2CCN(CCCOc3cc(C)nc4ccccc34)CC2)cc1OC`, for which the figures for the Inhibition with Plasmodium falciparum [1], in the assay with Plasmodium falciparum [2] and in the assay on HepG2 were 97%, 9% and 3%, respectively.
For `COc1ccc2nccc([C@@H](O)CN3CCC(NCc4cnc5c(c4)NC(=O)CS5)C(F)C3)c2c1.Cl` (some centres not stated), in that order: 90%, 90% and 0%.
With `CCCn1c(Sc2ccc(C#N)c([N+](=O)[O-])c2)nnc1-c1cc(OC)cc(OC)c1`, the results for the Inhibition with Plasmodium falciparum [1], in the assay on Plasmodium falciparum [2] and in the assay with HepG2 were 98%, 79% and 24%, respectively.
`Cc1cc(CN2CCC(C(=O)Nc3ccc(-c4nc5ccccc5[nH]4)cc3)CC2)oc1C`: the Inhibition in the assay on Plasmodium falciparum [1] was 95%; with Plasmodium falciparum [2], 9%; in the assay with HepG2, 0%.
For the compound `Cc1noc(C)c1-c1cccc(CNCc2ccc(-c3cccc(-c4nc5cccc(C)c5[nH]4)c3)cc2)c1.O=C(O)C(F)(F)F`, the Inhibition with Plasmodium falciparum [1] was found to be 100%; in the assay with Plasmodium falciparum [2], 94%; with HepG2 it was 24%.
For `COc1cc2c(cc1NS(=O)(=O)c1ccc(OCc3ccc(Br)cc3)cc1)CCN(C1CCC1)CC2.Cl`, in that order: 94%, 30% and 36%.
For `Cc1ccc(NC(=O)c2ccc(CN3CCCN(Cc4cccc(O)c4)CC3)cc2)cc1C.O=C(O)C(F)(F)F` the same measures were 98%, 25% and 33%.
In the case of `COc1ccc(-c2ccc(NC(=O)c3cccc(F)c3)cc2)cc1CNC(C)C.O=C(O)C(F)(F)F`, the Inhibition turned out to be 97% in the assay on Plasmodium falciparum [1], 14% in the assay on Plasmodium falciparum [2] and 17% in the assay on HepG2.
For `O=C(/C=C/c1ccc(Cl)c(Cl)c1)NCCCCCN1CCCC(C(=O)Nc2ccc(Cl)cc2)C1` (configuration not stated) the same measures were 98%, 0% and 35%.
For `COc1ccc(CN(C)CCCc2ccc(NC(=O)Cc3ccc4nc(-c5ccccc5)ccc4c3)cc2)cc1OC` the same measures were 98%, 0% and 10%.
For `Cl.N#Cc1ccc2c(c1)CCN(CCC1CCC(NC(=O)c3cc4cccc([N+](=O)[O-])c4[nH]3)CC1)C2` (configuration not stated), in that order: 100%, 28% and 0%.
